High-throughput results as filed in PubChem BioAssay.
Rows were chosen to be rich in hits. Some 3.6% of all compounds tested hit in one or more screens of this group.
Mtb bLac sens = beta-lactam sensitization of Mtb H37Rv | M. tuberculosis H37Rv growth with meropenem, percent inhibition | inhibition, % at 25 µM | 330,000 compounds, 0.27% hits | AID 434955; call rule not given here;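 further: growth measured after seven days incubation then overnight dye step; 0% = bacteria only wells and 100% = bacteria with antibiotic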
GDH-TPI counter-1 = GDH-TPI coupled enzyme inhibition counter-screen | GDH-TPI coupled enzyme counterscreen, NADH absorbance | AID 588335 | inhibition, % at 4.8 µM | 360,000 compounds, 1.2% hits; in the data active means inhibition above about 30%;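 further: 0% = DMSO wells and 100% = wells lacking the enzyme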
Mtb hypoxia inh = reduces hypoxia-regulated biosensor signal in M. tuberculosis. M. tuberculosis hypoxia-regulated fluorescent reporter, fluorescence. fluorescence inhibition, % (concentration not given with the values). 300,000 compounds, 0.1% hits; in the data active means fluorescence inhibition mostly above about 23%, no sharp cut-off; inactive means mostly below about 17%
VHR inh abs = inhibitors of human VHR1 phosphatase (DUSP3); P51452; recombinant VHR phosphatase, pNPP absorbance; inhibition, % at 13.3 µM; 290,000 compounds, 0.52% hits; AID 1654; in the data active means inhibition above about 50%
Target sequence (P51452 whole entry, looked up): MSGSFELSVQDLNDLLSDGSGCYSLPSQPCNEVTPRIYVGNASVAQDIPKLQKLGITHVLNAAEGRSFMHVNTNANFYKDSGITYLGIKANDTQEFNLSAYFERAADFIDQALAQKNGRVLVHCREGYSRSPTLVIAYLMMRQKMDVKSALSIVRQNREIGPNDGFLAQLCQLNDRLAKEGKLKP
FBA Mtb inh = Mtb fructose-bisphosphate aldolase inhibition; P9WQA3; inhibition, % at 1 µM; purified M. tuberculosis FBA, fluorescence read-out; 360,000 compounds, 2.3% hits;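 further: 0% = vehicle and 100% = reference inhibitor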
Target sequence (P9WQA3 whole entry, looked up): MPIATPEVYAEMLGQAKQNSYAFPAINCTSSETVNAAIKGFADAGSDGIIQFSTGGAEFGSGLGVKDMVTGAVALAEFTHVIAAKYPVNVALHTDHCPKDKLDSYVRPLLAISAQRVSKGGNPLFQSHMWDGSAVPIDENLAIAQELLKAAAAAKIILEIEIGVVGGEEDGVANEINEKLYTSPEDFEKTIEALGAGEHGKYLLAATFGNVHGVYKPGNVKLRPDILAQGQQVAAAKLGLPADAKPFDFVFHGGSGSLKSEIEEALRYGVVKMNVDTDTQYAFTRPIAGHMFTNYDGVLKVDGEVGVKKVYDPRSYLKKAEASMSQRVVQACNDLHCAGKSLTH
Mtb FBA confirm = Mtb FBA inhibition, confirmed; shares compounds with FBA Mtb inh; purified M. tuberculosis FBA, fluorescence read-out; inhibition, % at 1 µM; 5,600 compounds, 78% hits; AID 651616;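 further: 0% = vehicle wells and 100% = reference inhibitor wells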
GDH-TPI counter-2 = GDH-TPI inhibition counter-screen for FBA inhibitors; shares compounds with FBA Mtb inh; GDH-TPI coupled enzyme counterscreen, fluorescence; inhibition, % at 1 µM; 5,600 compounds, 81% hits; AID 652141; in the data active means inhibition above about 10%
GDH-TPI dose = inhibits GDH-TPI coupling enzymes in dose response; shares compounds with FBA Mtb inh; GDH-TPI coupled enzyme assay, fluorescence, artifact counterscreen; AID 652145; IC50, µM; 170 compounds, 79% hits; call rule not given here
Starred values were filed as active, the others as inactive; ? = inconclusive; . = no result shown; + = active, no number. Unless noted, no stated cut-off is given here; in the data, active means inhibition above about 27%; inactive means the rest.

SMILES	Mtb bLac sens	GDH-TPI counter-1	Mtb hypoxia inh	VHR inh abs	FBA Mtb inh	Mtb FBA confirm	GDH-TPI counter-2	others
COc1ccc(C(N)=NOC(=O)c2ccc(C)c([N+](=O)[O-])c2)cc1	.	.	4.7	.	.	.	.
CN(C)C=Nc1ccc2nc3c(cc2c1)[nH]c1ccccc13	?	17.9	20.2	-4.7	51.1*	172.3*	143.7*
Cc1cccn2c(=O)cc(COC(=O)C(C)Oc3ccccc3)nc12 (stereo not given)	28.1	4.1	0.3	.	3.9	.	.
N=c1c(C(=O)NCCN2CCOCC2)cc2c(=O)n3ccccc3nc2n1CCCN1CCOCC1	5.9	10.7	.	11.5	88.4*	155.7*	117.2*
CC(C#N)(Nc1ccc(Cl)cc1)c1cccnc1 (stereo not given)	-12.4	9.8	-8.6	-9.9	27.5*	+	+
Cc1ccc2nc(-c3ccc(C#N)cc3)c(Cc3cccc(Cl)c3)n2c1	.	.	.	.	40.9*	35.2*	34.7*
Cc1cccc(CNC(=O)c2ccc3c(c2)N(C)CCS3)c1	-11.4	7.2	4.3	48.8	55.8*	34.1*	37.9*
Nc1nnc(-c2ccccc2Cl)s1	28.3	2.2	.	10.5	12.8	.	.
CNc1oc(-c2ccc(OCc3ccccc3)cc2)nc1C#N	71.5	6.0	-1.6	11.6	73.8*	84.2*	69.9*
Cc1ccc(S(=O)(=O)c2nc(-c3ccccc3)oc2NCc2cccnc2)cc1	-10.9	6.7	8.6	20.0	-0.5	.	.
COc1ccccc1N1C(=O)NC(=O)/C(=C/c2ccc3c4c(cccc24)CC3)C1=O	2.9	18.0	5.6	17.6	37.7*	17.5	-6.0	GDH-TPI dose=3.89*
CCOC(=O)Cc1csc(NC(=O)CSc2nnc(-c3ccc(NS(=O)(=O)CC)cc3)o2)n1	6.4	27.9	13.8	.	0.5	.	.
CC1CCC[C@]2(CC(=O)c3cc(F)ccc3O2)C1 (stereo not given in full)	.	.	3.4	.	.	.	.
CCN(CC)CCN1C(=O)c2ccccc2NC1c1ccccc1F (stereo not given)	-2.5	6.6	14.0	-0.2	68.4*	168.7*	88.0*
O=C(CCCOc1ccc(Cl)cc1Cl)Nc1ccc(O)cc1C(=O)O	-1.8	25.9	14.3	9.1	30.2*	+	+
Cc1cc(C)n(CC(=O)NN=Cc2cccc([N+](=O)[O-])c2)n1	.	.	0.6	.	.	.	.
Cc1ccc2[nH]c3c(NCc4ccco4)ncnc3c2c1	51.0	9.6	5.5	17.3	42.3*	-1.9	-7.1
CCOc1c2ccc(C(=O)NCc3ccc4c(c3)OCO4)cc2nn1CC	10.9	7.8	10.0	6.4	50.8*	102.0*	84.0*
COc1ccc(CCNc2oc(COc3ccccc3)nc2C#N)cc1	10.2	4.1	7.2	26.3	4.0	.	.
CCCn1c(NC(=O)c2ccc(C)cc2)nc2ccccc21	95.4	25.0	.	5.6	6.9	.	.
COC(CC1OC1C(=O)COCc1ccccc1)OC (stereo not given)	.	.	8.9	.	.	.	.
COCCC1CCCCN1C(=O)c1cc(COc2cccc(C(C)=O)c2)on1 (stereo not given)	3.0	1.4	7.6	17.9	4.0	.	.
COC(=O)[C@]1(C)NC(c2ccc(-c3cccc(Cl)c3)cc2)C2C(=O)N(C)C(=O)C21 (stereo not given in full)	.	.	-2.6	.	.	.	.
OCC1(CC2CCCCO2)CCN(C/C=C/c2ccccc2)CC1 (stereo not given)	-7.5	2.8	6.2	-3.9	0.4	.	.
CCCc1cc(=O)oc2cc(C)cc(OCC(=O)NCCCN3CCCC3=O)c12	3.1	0.0	8.1	3.9	66.4*	+	+
SMILES	Mtb bLac sens	GDH-TPI counter-1	Mtb hypoxia inh	VHR inh abs	FBA Mtb inh	Mtb FBA confirm	GDH-TPI counter-2	others
COc1ccc(-c2c(C)nc3c(-c4ccccn4)cnn3c2N)cc1	49.3	23.5	5.7	11.3	27.3*	67.6*	66.9*
CC1(C(=O)NCC2CC2)Cc2c(-c3ccc4c(c3)OCO4)ccnc2O1 (stereo not given)	.	11.1	.	.	88.5*	76.1*	51.1*
Cn1cccc1C=NNC(=O)c1ccco1	.	.	5.3	.	.	.	.
CCN(C(=O)COC(=O)c1cc2ccccc2cc1OC)c1c(N)n(Cc2ccccc2)c(=O)[nH]c1=O	.	-3.5	4.1	.	38.8*	101.9*	69.8*
COC(=O)/C(=C/Nc1cccc2ccccc12)[N+](=O)[O-]	1.9	-1.9	19.6	-8.3	73.9*	98.3*	80.1*
Cc1nc(N2CCOCC2)c(C#N)c2c1COC(C)(C)C2	0.3	-5.0	-13.8	-8.8	51.1*	8.0	-5.2
Cc1ccc(C(=O)CCC(=O)N2CCN(c3ccc(F)cc3)CC2)cc1	2.9	1.0	.	25.2	0.8	.	.
C=CCNC(=O)c1ccc2nc(-c3ccccc3)c(-c3ccccc3)nc2c1	11.0	10.1	9.7	35.1	31.9*	+	175.0*
NC(=O)c1cc2nc(-c3ccco3)cc(C(F)(F)F)n2n1	1.0	28.3	16.0	13.2	23.8	.	.
CCOc1ccc(Cl)cc1C1=CC(=O)CC(c2ccc(OC)cc2)C1 (stereo not given)	.	.	12.0	.	.	.	.
COc1cccc2c1cc1c(=O)n(CC(=O)NC3CCCCC3)nc(C)n12	3.5	8.7	-6.3	31.6	3.3	.	.
CCOC(=O)c1sc(NC(=O)c2ccc(OC)cc2)nc1C	-5.0	6.2	0.2	4.3	5.2	.	.
Cc1cc(=O)oc2cc(OCC(=O)Nc3ccc(S(=O)(=O)N(C)C)cc3)ccc12	-3.2	4.9	11.0	6.1	29.2*	101.4*	63.6*
Cc1nn2cc(-c3ccccc3)nc2[nH]c1=O	-12.2	21.2	4.8	4.6	37.2*	78.9*	81.2*
Cc1ccc2[nH]c3c(NCCCN4CCCC4=O)ncnc3c2c1	0.4	5.7	11.4	1.8	38.9*	25.7	27.0*
CCOC(=O)CCc1c(C)c2ccc(OC3CCCCC3=O)cc2oc1=O (stereo not given)	-5.8	4.7	11.7	.	109.5*	150.9*	132.2*
CCCCCCSc1cccc(-c2nc3ccccn3c2NCc2ccccc2)c1	23.1	13.6	.	.	41.9*	101.3*	66.4*
